Assay results from PMC7862700, “An all-to-all approach to the identification of sequence-specific readers for epigenetic DNA modifications on cytosine”.

Legend:
Assay in all cases: DAPPL (digital affinity profiling via proximity ligation, sequencing); 10 mM Tris-HCl pH 7.5, 50 mM NaCl, 1 mM DTT, 4% glycerol, room temperature, 30 min; GST-TFs on glutathione beads, 16-mer random dsDNA library, 0.1% formaldehyde crosslink after washing; high values mean tight binding
[1] = biological target: T1, FEV (Homo sapiens, UniProt Q99581 1-238); conditions: protein: recombinant; tags: N-terminal GST; dsDNA, one strand shown
T1 sequence: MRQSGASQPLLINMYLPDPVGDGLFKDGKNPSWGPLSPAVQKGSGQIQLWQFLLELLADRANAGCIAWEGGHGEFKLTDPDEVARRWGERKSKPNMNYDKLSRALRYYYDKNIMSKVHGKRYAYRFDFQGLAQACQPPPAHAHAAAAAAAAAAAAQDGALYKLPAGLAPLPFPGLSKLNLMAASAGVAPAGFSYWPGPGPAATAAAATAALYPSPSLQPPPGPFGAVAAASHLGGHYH
How it was run: (§1)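 Beads coated with glutathione captured GST-fused human transcription factors that had been expressed in yeast, and the factors were then given DNA barcodes and pooled with a tag-only sample. The pools were incubated with 200 nmole of a random double-stranded 16-mer DNA library in Tris/NaCl/DTT/glycerol buffer for 30 min at room temperature, washed, crosslinked with 0.1% formaldehyde and proximity-ligated with BsaI/T4 ligase at 37 °C for 1 h. PCR amplification and Illumina NextSeq500 sequencing came last. Binding signal is each hexamer's read frequency for a factor divided by its frequency for the tag-only sample.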

[2] = biological target: ETV5 (Homo sapiens, UniProt P41161 1-510); conditions: protein: recombinant; tags: N-terminal GST; dsDNA, one strand shown
ETV5, sequence (P41161 whole entry): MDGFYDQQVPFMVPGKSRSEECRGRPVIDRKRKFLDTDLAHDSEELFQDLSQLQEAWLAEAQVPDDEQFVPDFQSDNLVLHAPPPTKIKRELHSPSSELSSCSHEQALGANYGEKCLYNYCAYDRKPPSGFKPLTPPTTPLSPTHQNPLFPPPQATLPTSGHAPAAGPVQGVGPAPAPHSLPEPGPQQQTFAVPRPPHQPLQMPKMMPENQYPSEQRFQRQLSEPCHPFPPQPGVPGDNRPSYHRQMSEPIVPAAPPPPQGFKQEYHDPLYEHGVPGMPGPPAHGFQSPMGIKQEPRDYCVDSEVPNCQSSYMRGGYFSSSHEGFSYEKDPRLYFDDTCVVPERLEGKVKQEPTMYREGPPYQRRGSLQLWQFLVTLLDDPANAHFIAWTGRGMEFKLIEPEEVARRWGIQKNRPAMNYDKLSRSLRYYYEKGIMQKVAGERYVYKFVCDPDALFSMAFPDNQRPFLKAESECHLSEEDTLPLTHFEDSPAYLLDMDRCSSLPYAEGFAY
How it was run: as §1

[3] = biological target: HSF1 (Homo sapiens, UniProt Q00613 1-529); conditions: protein: recombinant; tags: N-terminal GST; chain copies: 3; dsDNA, one strand shown
HSF1, sequence (Q00613 whole entry): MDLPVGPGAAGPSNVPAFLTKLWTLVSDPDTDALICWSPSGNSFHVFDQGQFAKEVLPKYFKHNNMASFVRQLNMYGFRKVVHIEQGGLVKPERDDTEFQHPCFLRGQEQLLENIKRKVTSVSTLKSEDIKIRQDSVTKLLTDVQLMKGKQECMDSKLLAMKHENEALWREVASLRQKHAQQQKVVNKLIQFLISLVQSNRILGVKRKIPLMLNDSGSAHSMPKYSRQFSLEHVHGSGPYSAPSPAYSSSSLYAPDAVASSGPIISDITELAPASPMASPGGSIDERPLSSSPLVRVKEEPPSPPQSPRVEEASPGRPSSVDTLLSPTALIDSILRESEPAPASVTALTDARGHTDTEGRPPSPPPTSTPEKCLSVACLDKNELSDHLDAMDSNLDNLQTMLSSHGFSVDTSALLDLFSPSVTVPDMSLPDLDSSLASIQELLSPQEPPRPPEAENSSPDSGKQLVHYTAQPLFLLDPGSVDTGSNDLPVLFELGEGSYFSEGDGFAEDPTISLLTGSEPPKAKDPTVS
How it was run: as §1

[4] = biological target: T2, SPIC (Homo sapiens, UniProt Q8N5J4 1-248); conditions: protein: recombinant; tags: N-terminal GST; dsDNA, one strand shown
T2 sequence: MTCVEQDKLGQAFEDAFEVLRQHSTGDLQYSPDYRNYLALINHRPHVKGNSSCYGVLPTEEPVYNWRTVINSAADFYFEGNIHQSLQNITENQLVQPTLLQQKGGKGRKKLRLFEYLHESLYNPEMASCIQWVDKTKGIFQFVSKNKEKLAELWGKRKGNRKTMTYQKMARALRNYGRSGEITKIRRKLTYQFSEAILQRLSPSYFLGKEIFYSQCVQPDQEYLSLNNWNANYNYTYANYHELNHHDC
How it was run: as §1

[5] = biological target: ELF4 (Homo sapiens, UniProt Q99607 1-663); conditions: protein: recombinant; tags: N-terminal GST; dsDNA, one strand shown
ELF4, sequence (Q99607 whole entry): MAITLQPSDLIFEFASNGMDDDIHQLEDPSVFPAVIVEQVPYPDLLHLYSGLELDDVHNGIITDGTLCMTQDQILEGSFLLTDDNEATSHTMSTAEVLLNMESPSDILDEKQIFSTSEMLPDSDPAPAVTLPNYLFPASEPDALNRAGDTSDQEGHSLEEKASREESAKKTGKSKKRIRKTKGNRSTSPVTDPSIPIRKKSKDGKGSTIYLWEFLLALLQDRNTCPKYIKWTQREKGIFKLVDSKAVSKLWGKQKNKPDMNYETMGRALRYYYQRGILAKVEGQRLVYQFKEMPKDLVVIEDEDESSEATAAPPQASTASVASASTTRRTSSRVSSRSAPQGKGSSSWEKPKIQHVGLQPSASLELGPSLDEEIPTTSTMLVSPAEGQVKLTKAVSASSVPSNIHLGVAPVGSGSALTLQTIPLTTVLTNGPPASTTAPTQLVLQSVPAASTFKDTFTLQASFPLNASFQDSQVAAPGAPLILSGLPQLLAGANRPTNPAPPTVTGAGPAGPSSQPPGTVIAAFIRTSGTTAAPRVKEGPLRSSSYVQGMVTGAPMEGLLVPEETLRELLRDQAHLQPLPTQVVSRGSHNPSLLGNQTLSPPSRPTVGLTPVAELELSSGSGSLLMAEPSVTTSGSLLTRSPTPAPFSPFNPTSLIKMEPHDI
How it was run: as §1

[6] = biological target: T3, ELK4 (Homo sapiens, UniProt P28324-2 1-405); conditions: protein: recombinant; tags: N-terminal GST; dsDNA, one strand shown
T3 sequence: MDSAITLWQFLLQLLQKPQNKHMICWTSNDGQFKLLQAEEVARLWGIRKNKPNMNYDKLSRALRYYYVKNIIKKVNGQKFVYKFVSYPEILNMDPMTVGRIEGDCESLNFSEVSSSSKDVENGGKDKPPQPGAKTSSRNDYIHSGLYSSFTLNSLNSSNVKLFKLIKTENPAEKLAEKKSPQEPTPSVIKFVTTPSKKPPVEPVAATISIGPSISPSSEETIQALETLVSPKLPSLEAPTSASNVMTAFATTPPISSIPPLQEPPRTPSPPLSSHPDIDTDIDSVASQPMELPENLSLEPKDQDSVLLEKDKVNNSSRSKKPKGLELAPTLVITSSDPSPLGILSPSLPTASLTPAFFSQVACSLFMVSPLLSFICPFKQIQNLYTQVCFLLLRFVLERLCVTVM
How it was run: as §1

[7] = biological target: T4, ETV2 (Homo sapiens, UniProt O00321 1-342); conditions: protein: recombinant; tags: N-terminal GST; dsDNA, one strand shown
T4 sequence: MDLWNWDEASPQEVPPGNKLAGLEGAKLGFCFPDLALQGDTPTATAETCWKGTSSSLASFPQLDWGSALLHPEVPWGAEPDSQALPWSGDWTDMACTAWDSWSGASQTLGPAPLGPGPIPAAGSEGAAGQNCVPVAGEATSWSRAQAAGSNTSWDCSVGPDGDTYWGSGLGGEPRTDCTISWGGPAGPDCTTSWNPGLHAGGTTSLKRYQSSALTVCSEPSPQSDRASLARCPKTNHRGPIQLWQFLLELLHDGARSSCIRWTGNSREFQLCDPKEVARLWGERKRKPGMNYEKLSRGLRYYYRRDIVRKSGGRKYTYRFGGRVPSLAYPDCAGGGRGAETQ
How it was run: as §1

[8] = biological target: T5, ELF3 (Homo sapiens, UniProt P78545 1-371); conditions: protein: recombinant; tags: N-terminal GST; dsDNA, one strand shown
T5 sequence: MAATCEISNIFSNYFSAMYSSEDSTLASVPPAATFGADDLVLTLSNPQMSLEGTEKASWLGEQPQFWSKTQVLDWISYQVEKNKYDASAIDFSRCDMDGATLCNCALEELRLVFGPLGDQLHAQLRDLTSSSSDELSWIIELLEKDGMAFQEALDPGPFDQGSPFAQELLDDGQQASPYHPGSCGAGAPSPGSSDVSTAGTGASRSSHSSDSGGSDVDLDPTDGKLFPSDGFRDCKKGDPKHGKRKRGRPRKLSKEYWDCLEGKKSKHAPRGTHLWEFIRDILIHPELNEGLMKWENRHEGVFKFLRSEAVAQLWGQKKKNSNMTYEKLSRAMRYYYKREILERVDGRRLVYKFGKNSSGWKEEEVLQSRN
How it was run: as §1

[9] = biological target: CRX (Homo sapiens, UniProt O43186 1-299); conditions: protein: recombinant; tags: N-terminal GST; dsDNA, one strand shown
CRX, sequence (O43186 whole entry): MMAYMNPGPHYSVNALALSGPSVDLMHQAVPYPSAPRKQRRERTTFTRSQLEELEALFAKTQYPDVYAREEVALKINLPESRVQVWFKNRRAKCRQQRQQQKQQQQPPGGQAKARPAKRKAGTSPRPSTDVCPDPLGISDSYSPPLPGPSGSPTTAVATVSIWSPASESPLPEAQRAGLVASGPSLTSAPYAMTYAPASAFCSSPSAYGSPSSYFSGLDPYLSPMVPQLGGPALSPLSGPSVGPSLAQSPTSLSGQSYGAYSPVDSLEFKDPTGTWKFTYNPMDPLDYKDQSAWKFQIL
How it was run: as §1

Q: With TAAACA as the sequence, how does the binding signal [1] read?
A: The binding signal was 1.18 fold enrichment (6-mer frequency, TF over GST control).

Q: What about the binding signal [2] of the same sequence?
A: Its binding signal is 1.24 fold enrichment (6-mer frequency, TF over GST control).

Q: What about the binding signal [3] of the same sequence?
A: The binding signal was 1.29 fold enrichment (6-mer frequency, TF over GST control).

Q: What about the binding signal [4] of the same sequence?
A: The binding signal was 1.29 fold enrichment (6-mer frequency, TF over GST control).

Q: And the binding signal [5]?
A: The binding signal was 1.26 fold enrichment (6-mer frequency, TF over GST control).

Q: And the binding signal [6]?
A: Its binding signal is 1.37 fold enrichment (6-mer frequency, TF over GST control).

Q: What about the binding signal [7] of the same sequence?
A: Its binding signal is 1.22 fold enrichment (6-mer frequency, TF over GST control).

Q: And the binding signal [8]?
A: Its binding signal is 1.28 fold enrichment (6-mer frequency, TF over GST control).

Q: What about the binding signal [9] of the same sequence?
A: Its binding signal is 1.53 fold enrichment (6-mer frequency, TF over GST control).
